Screening results: PubChem, National Center for Advancing Translational Sciences (NCATS)
Cycloheximide cs: counter-screen hit for Shiga toxin inhibitors, cycloheximide | cell reporter, cycloheximide protein synthesis inhibition counterscreen | max response, % | actives 12% (n = 300,000); in the data active = max response mostly above about 13%, no sharp cut-off; inactive = mostly below about 14%; note: read at 38.3 µM for the half of the compounds with a filed dose; 0% is about no effect
Giardia FBPA inh: Giardia lamblia aldolase inhibition. actives 0.71% (n = 290,000). Potency, µM (series often up to 59.6 µM), for inactives: top-dose activity, negative = inhibition, usual class: inhibitors. purified Giardia FBPA. A8B2U2. AID 2451; note: potency is the fitted concentration of half-maximal effect; % is set by controls: 0 for no effect and ±100 for the full control effect; nearly all actives have a fitted effect of over 55% in size
Target sequence (A8B2U2 whole entry, looked up): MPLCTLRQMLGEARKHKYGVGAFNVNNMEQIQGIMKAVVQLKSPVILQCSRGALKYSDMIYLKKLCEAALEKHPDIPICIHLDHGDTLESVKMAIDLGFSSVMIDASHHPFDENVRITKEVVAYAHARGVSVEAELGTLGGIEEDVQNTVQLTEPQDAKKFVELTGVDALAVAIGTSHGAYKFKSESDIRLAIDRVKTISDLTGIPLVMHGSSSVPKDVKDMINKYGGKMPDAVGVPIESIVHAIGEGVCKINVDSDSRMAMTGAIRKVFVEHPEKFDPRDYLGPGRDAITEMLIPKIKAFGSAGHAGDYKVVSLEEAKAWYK
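40 nM FBPA preincubated 10 min at RT with compound (up to 57.5 uM final), then substrate plus GAPDH/TPI/NAD/arsenate coupling and diaphorase/resazurin added. Fluorescence read after 20 min at RT, 525/598 nm.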
Tb PYK inh: inhibitors of Trypanosoma brucei pyruvate kinase; Potency, µM (doses to about 76.8 µM), for inactives: at the top dose activity, negative = inhibition, actives largely listed as inhibitors; Q57TT1; AID 624173; actives 0.12% (n = 410,000); TbPYK enzyme, Kinase-Glo Plus ATP luminescence, 45 min; note: potency is the fitted concentration of half-maximal effect; % is set by controls: 0 for no effect and ±100 for the full control effect; nearly all actives have a fitted effect of over 50% in size
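In this concentration-response screen, enzyme-free wells defined baseline while DMSO plates tracked drift. Each reaction combined TbPYK, substrate, compound and 130 uM ADP for 45 min at room temperature. Kinase-Glo Plus luminescence gave the signal.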
LmPK inh: LmPK (Leishmania mexicana) enzyme inhibition | purified LmPK, Kinase-Glo ATP luminescence, 1 h | Potency, µM (highest dose often 57.5 µM), without a hit: at the top dose activity change, negative = inhibition, most hits filed as inhibitors | actives 0.37% (n = 290,000) | AID 1721; note: potency is the fitted concentration of half-maximal effect; % is set by controls: 0 for no effect and ±100 for the full control effect
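qHTS format; LmPK 0.1 nM; substrates PEP 0.5 mM and ADP 0.1 mM. One-hour room-temperature incubation, then coupled luciferase luminescence; 0.5 nM enzyme wells mark activation.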
RE007 growth inh: less growth of the S. pombe RE007 Vpr strain | S. pombe RE007 Vpr strain, BacTiter-Glo ATP luminescence, 24 h | Potency, µM (doses to about 92.2 µM), for the others: at the top dose activity change, negative = less growth, actives largely listed as inhibitors | actives 0.21% (n = 360,000); active = well fitted falling curve with a large enough effect; inconclusive = small, poorly fitted or top-dose-only effect; inactive = no such curve, though single readings can be large or run the other way; note: potency is the fitted concentration of half-maximal effect; % is set by controls: 0 for no effect and ±100 for the full control effect; nearly all actives have a fitted effect of over 50% in size
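Fission yeast RE007 carrying one integrated HIV-1 vpr copy, seeded at OD 0.01 in PMG+AL medium with 23 nL pinned compound. Grown 24 h at 30 degrees; viability read by BacTiter-Glo luminescence after 5 min.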
Shiga toxin inh: Shiga toxin inhibition | inhibition, % at 38.7 µM | Vero cells, Shiga toxin protein synthesis inhibition reporter | actives 9.2% (n = 290,000) | AID 2315; in the data active = inhibition mostly above about 28%, no sharp cut-off; inactive = mostly below about 43%; note: 0% is about no effect
* hit, by the source's call; ? = inconclusive; / = no result shown; [ ] = dose if it differs, or a comment. The entries come from a sample that favours hits as a whole. Unless noted, calls come from the whole dose curve; as a rule, active = well fitted curve in the direction sought with a large enough effect; inconclusive = small, poorly fitted or top-dose-only effect, or another doubt; inactive = no such curve, though single readings can be large; an effect the other way counts as inactive or inconclusive.

SMILES | Cycloheximide cs | Giardia FBPA inh | Tb PYK inh | LmPK inh | RE007 growth inh | Shiga toxin inh
COc1ccccc1NC(=O)c1ccc(S(=O)(=O)NCc2ccco2)cc1 | 38* | 10% | 0% | -7% | 8% | 103*
Cn1nnc2cc(C(=O)Nc3ccccc3)ccc21 | 16* | -5% | 3% | 7% | 0% | 32
CCCC(=O)NC(C)c1nc2ccccc2n1Cc1ccccc1 (stereo unspecified) | / | / | -6% | / | / | /
O=c1nc2c(-c3ccccc3F)n[nH]n2c2ccccc12 | 20* | -15% | 5% | -14% | -11% | 80*
Cc1ccsc1C(=O)OCC(=O)N1CCN(C(=O)c2ccco2)CC1 | 33 | 3% | -7% | -4% | 0% | 26*
O=c1c2cc(F)ccc2sn1-c1ccccc1 | / | / | ? | / | 11µM* | /
CCCc1ccc(C(=O)O)cc1 | / | / | 6% | / | / | /
COc1ccc(NCC(=O)N/N=C(\C)c2cc3ccccc3o2)cc1 | 16* | -12% | -6% | 2% | -11% | 20
O=C(O/N=C(/c1ccccc1)c1ccncc1)c1ccc(F)cc1 | -7 | 3% | 3% | -1% | 17% | -4
CC1(C)Cc2c(ccc3ccccc23)C(=O)N1 | 11* | -2% | 5% | 5% | -1% | 16
Cc1cccc(OCC(=O)Nc2ccc(S(=O)(=O)N(Cc3ccccc3)c3ccccc3)cc2)c1 | / | / | -8% | / | / | /
O=C(OCC(=O)N1CCc2ccccc21)c1cccnc1Cl | 35* | 0% | -1% | -25% | 1% | 69*
CO[C@@H]1[C@@H](OC2OC(C)C(OC3CC(C)(O)C(O)C(C)O3)C(N(C)C)C2O)[C@@H](CC=O)C[C@@H](C)[C@@H](OC2CCC(N(C)C)C(C)O2)/C=C/C=C/C[C@@H](C)OC(=O)C[C@H]1OC(C)=O (stereo partly specified) | / | / | 1% | / | / | /
C/C(=N\NC(=O)c1cccc(Cl)c1)c1cccc(NC(=O)C(C)C)c1 | 30* | -1% | -1% | -3% | 5% | 46*
O=C(CCCN1CCN(c2ccc(F)cc2)CC1)NC1c2ccccc2CSc2ccccc21 (stereo unspecified) | / | / | -8% | / | / | /
COc1cccc(-c2csc(N3CCN(C(=O)Nc4ccccc4Cl)CC3)n2)c1 | 9.5* | -4% | -14% | 2% | 6% | 50
C=C(C)C(=O)OCCOCC | -4 | 15% | / | / | / | -2
CCn1c(SCC(=O)c2cccs2)nnc1-c1cccs1 | 27* | -16% | -8% | 1% | 16% | 31
CN(C(=O)COC(=O)COc1ccc(Cl)cc1)C1CCCCC1 | -4 | -1% | 4% | 1% | -11% | -11
N/C(Cc1cccs1)=N\OC(=O)COc1ccc(Cl)cc1Cl | 59* | 7% | -3% | 2% | -29% | 127*
COc1ccc(NC(=O)Nc2ccon2)cc1OC | -3 | -4% | 3% | -1% | 10% | -8
COC(=O)C1=C(C(=O)OC)[C@@H]2N(C)c3ccccc3[C@@]23C[C@@H](C(=O)OC)N(S(=O)(=O)c2c(C)noc2C)C3=N1 | / | 2%[12.9 µM] | / | 2%[11.5 µM] | / | /
CC(C)Cn1nnnc1S(=O)(=O)CCc1ccccc1 | / | 0% | / | / | / | /
O=C(NNc1nc2c(F)cccc2s1)c1ccccc1 | 17 | 6% | -4% | -2% | -5% | 25
COc1ccc(CNC(=O)c2csc(Cc3ccccc3)n2)cc1 | 21* | -1% | 0% | 3% | 4% | 64*
SMILES | Cycloheximide cs | Giardia FBPA inh | Tb PYK inh | LmPK inh | RE007 growth inh | Shiga toxin inh
CN(c1ccc(C(=O)NCCc2ccccc2)cc1)S(C)(=O)=O | 21* | -1% | 1% | ? | -1% | 68*
Cc1cc(NC(=O)CCSc2ccccc2)ccc1Br | 87* | 3% | -12% | 6% | ? | 21
O=C(CCC1CCCN(C(=O)c2cccnc2)C1)NCc1ccccc1F (stereo unspecified) | 17* | / | 0% | -13% | -17% | 3
CC(C)c1ccc(NC(=O)Cn2c(=O)n(CC3CCC(C(=O)NCCc4ccccc4)CC3)c(=O)c3ccccc32)cc1 (stereo unspecified) | / | / | -4% | / | / | /
Cc1ccc(OCc2nc(-c3ccc(Cl)cc3)n[nH]2)cc1 | 20* | -7% | 1% | -6% | -2% | 63*
O=Cc1ccc(N2Cc3ccccc3C2)cc1 | 18* | -5% | -6% | -17% | 4% | 57*
OCc1ccccn1 | / | / | -1% | / | / | /
COc1ccc(-n2nc(C(=O)NCC(=O)N3CCC4(CC3)OCCO4)c3ccccc3c2=O)c(OC)c1 | 13 | 10% | 2% | 9% | -22% | 27
COC(/C(=N/O)c1ccc(Cl)cc1)c1ccccc1 (stereo unspecified) | 33* | -2% | 6% | -1% | 23% | 50*
COc1cccc(C(=O)NCc2cn3ccsc3n2)c1 | 16* | -1% | -5% | -2% | -2% | 9
COCCN1Cc2cccc(C(=O)Nc3ccc(C)cc3)c2C1=O | -2 | -7% | -3% | 1% | 0% | -2
Cc1ccc(C(=O)O)cc1-n1c(C)ccc1-c1ccccc1 | / | / | -1% | / | / | /
COc1cc(C)ccc1OCc1cc(C(=O)N(Cc2nccn2C)C(C)C)no1 | 73* | / | 3% | 0% | -10% | 87*
Cc1ccc2nc(NC(=O)COC(=O)c3ccccn3)sc2c1 | 36* | -27% | 3% | -1% | 4% | 119*
O=c1c(Cl)c(Cl)cnn1-c1ccccc1 | -9 | 3% | 2% | -3% | -13% | -19
O=C(C1CCN(S(=O)(=O)c2cccs2)CC1)N1CCCCC1 | 35* | / | 1% | -8% | 9% | 37*
C/C(CC(=O)Nc1ccccn1)=N\NC(=O)C(=O)Nc1ccccc1C | 1 | 1% | -5% | -1% | -9% | -20
CN(C(=O)c1nn(C)c2c1CSc1ccccc1-2)c1ccc(F)cc1 | -2 | -10% | -12% | 3% | -11% | -3
O=C(N=C1N=C2C=CC=CN2Cc2ccccc21)c1ccc(S(=O)(=O)N2CCCC2)cc1 | 55* | 2% | -5% | -8% | 3% | 97*
COc1ccc(NC(=O)CSc2nnc(NC(=O)Nc3ccccc3)s2)c(OC)c1 | / | / | 0% | / | / | /
O=C(CSc1nc2ccccc2o1)c1ccc2c(c1)OCCO2 | 40* | 0% | -3% | 0% | -26% | 98*
COc1cccc(/C=N/NC(=O)c2[nH]c(C)c(C(=O)N/N=C/c3cccc(OC)c3)c2C)c1 | 14 | -4% | -6% | 1% | -19% | 73*
CC(=O)N1CC(=O)N=C1SCC(=O)Nc1nc(C)c(-c2ccccc2)s1 | 33* | -15% | 2% | 0% | -9% | 37*
Cc1ccc(C)c(-c2nn(CC(=O)Nc3cc(F)ccc3F)c(=O)c3c2CCCC3)c1 | / | / | -2% | / | / | /
c1ccc2c(c1)nc(NCC1CCCO1)c1nnnn12 (stereo unspecified) | 21* | 1% | 2% | 3% | -21% | 58*
CC(=O)c1ccc(Nc2ccc([N+](=O)[O-])c3nonc23)cc1 | 21* | -14% | -8% | -5% | -20% | /
Cc1cc(O)c(C(c2ccc(F)cc2)N2CCCCC2)c(=O)n1Cc1ccco1 (stereo unspecified) | / | / | 1% | / | / | /
Nc1c(-c2ccc(Cl)cc2)nnn1-c1ccccc1 | 45* | -14% | -3% | -8% | 4% | 98*
